From PubChem
ELG1 DNA repair – ELG1-dependent DNA repair inhibition. Potency, µM (top dose mostly 46.1 µM), usual class: inhibitors. HEK293T ELG1-luciferase reporter, luminescence, 16 h; DNA damage induced by 5-fluorouridine. AID 504467. 330,000 compounds, 2.3% hits; further: nearly all actives have a fitted effect of over 55% in size
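DMSO vehicle served as the neutral condition. Each well held 2,000 cells given 5-fluorouridine plus compound; after 16 hr at 37 °C/5% CO2, ONE-Glo was added and luciferase measured 30 min later.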
Nrf2 block – blocks Nrf2 signaling; 360,000 compounds, 2.1% hits; A549 ARE-Fluc reporter, luciferase luminescence, 18-24 h; Potency, µM (top dose mostly 46 µM), hits mostly inhibitors; further: nearly all actives have a fitted effect of over 60% in size
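Nrf2 function is reported as luminescence of an ARE-controlled luciferase in A549 cells. Compounds were tested at several concentrations, and a CellTiter-Fluor read on the same wells flagged cytotoxicity.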
A549 tox – counter-screen for Nrf2 inhibitors: cytotoxicity in A549 cells; A549 ARE-Fluc cells, CellTiter-Fluor viability, 18-24 h; Potency, µM (highest dose often 46 µM), hits mostly inhibitors; 390,000 compounds, 0.16% hits; AID 504648
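A549 ARE_Fluc cells in 5% FBS OPTI-MEM were exposed to compounds in concentration-response for 18-24 h at 37 deg C. Viability was read by CellTiter-Fluor fluorescence (Ex 405/Em 525) after 30 min, before the luciferase read.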
Nrf2 activator – Nrf2 pathway activation. 410,000 compounds, 0.31% hits. Potency, µM (series often up to 46.1 µM), usual class: activators. AREc32 ARE-luciferase reporter (MCF7-derived line), luminescence, 24 h; further: nearly all actives have a fitted effect of over 65% in size
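Steps: seed AREc32_Fluc cells (1000/well, 5% FBS OPTI-MEM); incubate overnight at 37 deg C; add 23 nL compound; incubate 24 hr; add Steady-Glo; hold 30 min RT; read luminescence.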
Each line names hits and unclear results; the compound was inactive in the other large screens. An excerpt weighted towards active compounds, which were near 3.7% of everything screened. The call rests on the fitted dose curve; in most records, active means well fitted curve in the direction sought with a large enough effect; inconclusive means small, poorly fitted or top-dose-only effect, or another doubt; inactive means no such curve, though single readings can be large; an effect the other way counts as inactive or inconclusive.

O=C1CSC(c2cn(-c3ccccc3)nc2-c2cc3ccccc3o2)N1Cc1ccccc1 (stereo not given)	ELG1 DNA repair inconclusive
O=C(Cn1nc2ccccc2n1)N/N=C/c1cc([N+](=O)[O-])ccc1O	ELG1 DNA repair 6.51µM, Nrf2 block inconclusive, A549 tox inconclusive
CC(=O)Nc1ccc(NC(=O)c2cc([N+](=O)[O-])cc([N+](=O)[O-])c2)cc1	none
COc1ccc(-n2cnc(N)c2C(=O)c2cccc([N+](=O)[O-])c2)cc1	ELG1 DNA repair 16.4µM
CCOc1ccc(CCNC(=O)C(CC)n2nc(C)c3c(C)n(-c4ccccc4)nc3c2=O)cc1 (stereo not given)	none (no result: ELG1 DNA repair)
COc1cccc(C(NC(C)=O)c2nc(-c3ccc(F)cc3OC)cs2)c1 (stereo not given)	none (no result: ELG1 DNA repair, Nrf2 block, A549 tox)
Cc1ccc(S(=O)(=O)Nc2ccc(C(=O)N3CCCC3)cc2)cc1	none
COC(=O)c1c(NC(=S)Nc2ccc(C(=O)N3CCOCC3)cc2)sc2c1CCC2	none
Cc1ccc(-c2cc3nc(C)cc(C)n3n2)cc1	ELG1 DNA repair inconclusive, Nrf2 block inconclusive, Nrf2 activator inconclusive
Cc1csc2nc(CCNS(=O)(=O)c3ccccc3)cn12	none (no result: ELG1 DNA repair, Nrf2 block)
Cn1c(=O)c2c3c(sc2n2c(SCC(N)=O)nnc12)CC(C(C)(C)C)CC3 (stereo not given)	ELG1 DNA repair 23µM
CC[N+]1=C(C)C(C)(C)c2cc(C)ccc21	ELG1 DNA repair 13µM, Nrf2 block 10µM
N/C(=N\OC(=O)c1cccs1)c1cccc(Br)c1	ELG1 DNA repair inconclusive, Nrf2 block inconclusive, Nrf2 activator 11µM
O=C(CCN1C(=O)c2cccc3cccc(c23)C1=O)N1CCOCC1	ELG1 DNA repair inconclusive, Nrf2 block inconclusive
CCOC(=O)C1CCN(C(=O)c2cc(C)n(C(C)(C)C)n2)CC1	ELG1 DNA repair inconclusive
CCOC(=O)c1sc2nccc(N(C)C)c2c1N=CNOCc1c(F)cccc1Cl	ELG1 DNA repair 16.4µM (no result: Nrf2 block)
CCc1ccc(N2CC(C(=O)Nc3ccc(OC)c(S(=O)(=O)N4CCOCC4)c3)CC2=O)cc1 (stereo not given)	none (no result: ELG1 DNA repair, Nrf2 block, A549 tox)
Cc1ccc(-c2nc(C)sc2CC(=O)Nc2cccc(C)c2C)cc1	none
Cc1nc(N2CCN(S(=O)(=O)c3ccc(F)cc3)CC2)c2c(-c3cccs3)csc2n1	ELG1 DNA repair inconclusive, Nrf2 block 16µM
N#Cc1c(NC(=O)c2ccccc2Cl)n(Cc2ccccc2)c2nc3ccccc3nc12	ELG1 DNA repair 20.6µM, Nrf2 block 16.4µM, A549 tox inconclusive
CS(=O)(=O)N(CCc1ccccc1)CC(=O)N1CCN(Cc2ccc3c(c2)OCO3)CC1	Nrf2 block inconclusive (no result: ELG1 DNA repair)
CCCCC(=O)NC(c1ccccc1)c1ccc2cccnc2c1O (stereo not given)	ELG1 DNA repair inconclusive, Nrf2 block inconclusive
COc1ccc(OC)c(CN2CCN(c3ccc(S(=O)(=O)N4CCCC4)cn3)CC2)c1	ELG1 DNA repair inconclusive, Nrf2 block inconclusive
COc1ccc(-c2nc(CSCC(=O)N3CCN(c4cccc(C)c4)C(C)C3)c(C)o2)cc1OC (stereo not given)	ELG1 DNA repair 14.6µM, Nrf2 block inconclusive
CCOc1cccc(CNc2ccc(O)cc2)c1OCc1ccccc1Cl	ELG1 DNA repair 18µM, Nrf2 activator inconclusive
N=c1n(CCN2CCOCC2)c2ccccc2n1CC(=O)c1cccc([N+](=O)[O-])c1	ELG1 DNA repair inconclusive, Nrf2 activator 3.2µM
CC1CCN(C(=O)c2cnn(-c3cccc(Cl)c3)c2C2CCN(C(=O)OC(C)(C)C)CC2)CC1	Nrf2 block inconclusive (no result: ELG1 DNA repair)
CN1CCN(c2ccccc2NC(=O)c2cccc(OCc3ccccc3)c2)CC1	ELG1 DNA repair 21µM
COc1ccc(/C=N/NC(=O)C(=O)/C=C2\NC3(CCCC3)Cc3ccccc32)cc1	ELG1 DNA repair 23µM, A549 tox inconclusive
O=C(Nc1cccc(S(=O)(=O)N2CCCCC2)c1)c1ccc2c(=O)n3c(nc2c1)CCCCC3	ELG1 DNA repair 4.11µM, Nrf2 block inconclusive
CC(=O)N(C)c1ccc(NC(=O)C(Sc2ccccc2)c2ccccc2)cc1 (stereo not given)	ELG1 DNA repair inconclusive, Nrf2 block inconclusive
CSc1nc(N2CCOCC2)c2c3c(sc2n1)CCCC3	none (no result: Nrf2 block)
O=C(O)c1ccccc1C(=O)Nc1ccc(Oc2cccc3ccccc23)cc1	Nrf2 block 20.6µM
CC(C)(C)C1C/C(=C/c2ccccn2)C(=O)/C(=C/c2ccccn2)C1 (stereo not given)	ELG1 DNA repair inconclusive, Nrf2 block 5.8µM, A549 tox 5.8µM, Nrf2 activator inconclusive
Cc1ccc2c(Sc3ccccc3)c(C(=O)NCc3ccccc3F)[nH]c2c1	none (no result: ELG1 DNA repair)
O=C(Nc1ccc(F)cc1)c1cccc(N2C(=O)C3C4C=CC(C5CC45)C3C2=O)c1 (stereo not given)	ELG1 DNA repair 16µM, Nrf2 block 15µM
